Assay results reported in PMC4242493, “Sequence specificity incompletely defines the genome-wide occupancy of Myc”.
The full ranking holds about 33,000 sequences; the median of “normalized occupancy” is about 0.075, and the highest 2% start at about 0.095. The sample holds the highest values, similar sequences and a random draw of the others, so the mix is not that of the screen.

These sequences were tested against MaxL homodimer (Homo sapiens, UniProt P61244 1-160) (assay: universal protein-binding microarray (PBM); PBS-based mixture, 10 nM His-tagged protein dimer, 2% milk, 200 ng/uL BSA, 50 ng/uL salmon testes DNA, 0.02% TX-100; detection with Alexa 488 anti-His antibody;; high values mean tight binding). Conditions: protein: recombinant; tags: C-terminal His-tag (pET21a); chain copies: 2; dsDNA, one strand shown.
In short: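 Binding occupancy is a fluorescence intensity normalised to the intensity of the highest-ranked sequence word. Those intensities came from 8-mers on Agilent 4 x 44 K 'all 10-mer' universal arrays incubated with 10 nM His-tagged protein dimer. Bound protein was detected with 10 ng/μL fluorophore-conjugated anti-His antibody before scanning on a GenePix 4400A.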

Chain of MaxL homodimer (P61244 whole entry): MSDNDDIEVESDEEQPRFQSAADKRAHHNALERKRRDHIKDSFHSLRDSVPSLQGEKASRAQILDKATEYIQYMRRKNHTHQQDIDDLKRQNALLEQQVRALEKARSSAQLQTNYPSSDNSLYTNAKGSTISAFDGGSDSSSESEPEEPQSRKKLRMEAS

Row | Sequence | binding signal
1 | CGCCATGA | 0.0842 normalized occupancy
2 | ATATGTTA | 0.0924 normalized occupancy
3 | CTTTTTGA | 0.0761 normalized occupancy
4 | CCAATCTA | 0.073 normalized occupancy
5 | AGCGTTGC | 0.0728 normalized occupancy
6 | ACTGCCCC | 0.0751 normalized occupancy
7 | AGGAATTG | 0.0797 normalized occupancy
8 | CACCTGAG | 0.0741 normalized occupancy
9 | CATATTGA | 0.0806 normalized occupancy
10 | GCACGTTA | 0.104 normalized occupancy
11 | CGGTAGCA | 0.0827 normalized occupancy
12 | ATGTGTCA | 0.101 normalized occupancy
13 | ATGCGTTG | 0.0816 normalized occupancy
14 | GCTATACA | 0.0815 normalized occupancy
15 | AAAAACCA | 0.0806 normalized occupancy
16 | CATGCAGC | 0.0946 normalized occupancy
17 | AGACATGG | 0.0832 normalized occupancy
18 | AACGTGCT | 0.115 normalized occupancy
19 | GACGTTGA | 0.0764 normalized occupancy
20 | ATGGAGAA | 0.0775 normalized occupancy
21 | GACGCATC | 0.077 normalized occupancy
22 | GACATTTA | 0.0853 normalized occupancy

Row | Sequence | binding signal
23 | CAGATGCG | 0.078 normalized occupancy
24 | AGCATGTA | 0.106 normalized occupancy
25 | ACCGTAAC | 0.0752 normalized occupancy
26 | AAGCATTA | 0.082 normalized occupancy
27 | AGATGTTA | 0.0811 normalized occupancy
28 | AGTTTTAT | 0.0775 normalized occupancy
29 | ATGTGGTC | 0.0985 normalized occupancy
30 | CTGCATTC | 0.0735 normalized occupancy
31 | AGCATTCA | 0.0761 normalized occupancy
32 | CATGCTAA | 0.091 normalized occupancy
33 | ACTCATAC | 0.074 normalized occupancy
34 | AAAGCAGT | 0.0719 normalized occupancy
35 | CGGGTGCA | 0.0755 normalized occupancy
36 | GAGCACAC | 0.0956 normalized occupancy
37 | GACGTGGC | 0.0846 normalized occupancy
38 | ACCACACG | 0.0972 normalized occupancy
39 | ATAACGTG | 0.113 normalized occupancy
40 | ACGTGTCG | 0.106 normalized occupancy
41 | AAACGTGC | 0.101 normalized occupancy
42 | GATGCTCC | 0.0753 normalized occupancy
43 | ATATGGGA | 0.0957 normalized occupancy
44 | AAACGCCT | 0.073 normalized occupancy

Row | Sequence | binding signal
45 | GTTGCCCA | 0.0762 normalized occupancy
46 | ATCATATC | 0.0861 normalized occupancy
47 | CACAAGAG | 0.0792 normalized occupancy
48 | AACGTAGC | 0.0749 normalized occupancy
49 | CTCATGAG | 0.0946 normalized occupancy
50 | AGGCATGA | 0.091 normalized occupancy
51 | CGGAGGTA | 0.0743 normalized occupancy
52 | ACACGTGT | 0.545 normalized occupancy
53 | GGACGCGA | 0.0754 normalized occupancy
54 | AGGTGTTA | 0.0801 normalized occupancy
55 | AACGTGCG | 0.108 normalized occupancy
56 | ATCGCAAT | 0.0728 normalized occupancy
57 | ATTAGTCA | 0.0775 normalized occupancy
58 | ATGAAGCA | 0.082 normalized occupancy
59 | ATGTGACA | 0.0901 normalized occupancy
60 | TGCCAGAA | 0.0775 normalized occupancy
61 | GAAAAGAA | 0.0746 normalized occupancy
62 | AGCCCTCC | 0.0723 normalized occupancy
63 | CATGCATC | 0.0997 normalized occupancy
64 | AAAATAGG | 0.076 normalized occupancy
65 | CGGTGTAC | 0.0764 normalized occupancy
66 | ACATTTTG | 0.0837 normalized occupancy

Row | Sequence | binding signal
67 | GACGCGAC | 0.0735 normalized occupancy
68 | ACAACCGA | 0.0733 normalized occupancy
69 | ATTCAGCA | 0.0725 normalized occupancy
70 | AAGTGGCT | 0.072 normalized occupancy
71 | CCCGTGCC | 0.0787 normalized occupancy
72 | ACGTGGAT | 0.104 normalized occupancy
73 | CTGTGGCA | 0.0739 normalized occupancy
74 | AGCACGCG | 0.156 normalized occupancy
75 | ACTAAGTC | 0.0734 normalized occupancy
76 | ATAGCGTC | 0.0734 normalized occupancy
77 | GAGATGGA | 0.0798 normalized occupancy
78 | AAGCATTG | 0.0783 normalized occupancy
79 | AATGTCAA | 0.0742 normalized occupancy
80 | CCACCGAA | 0.0733 normalized occupancy
81 | GGATGCGA | 0.0783 normalized occupancy
82 | ACGCATAC | 0.0842 normalized occupancy
83 | CCTTTGTA | 0.0734 normalized occupancy
84 | GACGTGGA | 0.087 normalized occupancy
85 | ACATGCAC | 0.0954 normalized occupancy
86 | AAGCAACG | 0.0753 normalized occupancy
87 | TACGTTGA | 0.082 normalized occupancy
88 | TGCATGAA | 0.0821 normalized occupancy

Row | Sequence | binding signal
89 | GAGGAGAA | 0.0783 normalized occupancy
90 | ACTTGTAC | 0.0751 normalized occupancy
91 | AGCCCAAA | 0.0722 normalized occupancy
92 | CCTCAACC | 0.0752 normalized occupancy
93 | ATATGATC | 0.0857 normalized occupancy
94 | ACTTTTAT | 0.0748 normalized occupancy
95 | GTGTGGTA | 0.0868 normalized occupancy
96 | ATGGCATA | 0.085 normalized occupancy
97 | ACCCACGC | 0.105 normalized occupancy
98 | AACCATGA | 0.0836 normalized occupancy
99 | CTCGAAAA | 0.0738 normalized occupancy
100 | CAACTTAG | 0.0721 normalized occupancy
101 | GATGTACA | 0.0827 normalized occupancy
102 | CTCATGGC | 0.0965 normalized occupancy
103 | ACACATAC | 0.0823 normalized occupancy
104 | AATCACTA | 0.0729 normalized occupancy
105 | GCGCACGC | 0.0964 normalized occupancy
106 | ATGCGTCC | 0.0782 normalized occupancy
107 | CGTGGTAG | 0.089 normalized occupancy
108 | AGTATGCG | 0.077 normalized occupancy
109 | ACAACACG | 0.0955 normalized occupancy
